These results are taken from PubChem BioAssay (Tox21).

Experiment [1] in a line: A CellTox Green Cytotoxicity Assay to monitor cytotoxicity in HepG2 cells - 24 hour (AID 1224878). Also: nearly all actives have a fitted effect of over 45% in size. Put shortly: (§1)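 Fluorescent DNA-binding dye, 600 HepG2 cells/well, 5 h preincubation then compound in DMSO; same plates read at 0–40 h, 37 C.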
The nature of experiment [2]: A CellTox Green Cytotoxicity Assay to monitor cytotoxicity in HepG2 cells - 40 hour (AID 1224879). Also: nearly all actives have a fitted effect of over 40% in size. Put shortly: as §1
The nature of experiment [3]: qHTS RealTime-Glo MT Cell Viability Assay in HEK293 cells - 0 hour (AID 1224880). Also: top concentration of the series differs between compounds; nearly all actives have a fitted effect of over 45% in size. The procedure, abridged:
(§2)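 Measured as luminescence from the same continuously cultured HEK293 wells at successive time points (0, 8, 16, 24, 32, 40 h) after compound addition. Reagent present from seeding; dosing at 5 h; incubation 37 C.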

The nature of experiment [4]: A CellTox Green Cytotoxicity Assay to monitor cytotoxicity in HEK293 cells - 32 hour (AID 1224881). Also: nearly all actives have a fitted effect of over 40% in size. The procedure, abridged:
(§3)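 Homogeneous no-lysis format: HEK293 cell suspension mixed with CellTox Green reagent, seeded, incubated 5 h at 37 C/5% CO2, then dosed by pintool with compound in DMSO.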

The nature of experiment [5]: A CellTox Green Cytotoxicity Assay to monitor cytotoxicity in HepG2 cells - 0 hour (AID 1224882). Also: nearly all actives have a fitted effect of over 35% in size. Put shortly: as §1
Experiment [6] can be described thus: A CellTox Green Cytotoxicity Assay to monitor cytotoxicity in HepG2 cells - 32 hour (AID 1224883). Also: nearly all actives have a fitted effect of over 50% in size. The procedure, abridged:
as §1

Experiment [7] in a line: A CellTox Green Cytotoxicity Assay to monitor cytotoxicity in HEK293 cells - 8 hour (AID 1224884). Also: nearly all actives have a fitted effect of over 35% in size. Put shortly: as §3
Experiment [8] is described as follows: qHTS RealTime-Glo MT Cell Viability Assay in HEK293 cells - 8 hour (AID 1224887). Also: top concentration of the series differs between compounds; nearly all actives have a fitted effect of over 50% in size. The procedure, abridged: as §2
The nature of experiment [9]: A CellTox Green Cytotoxicity Assay to monitor cytotoxicity in HEK293 cells - 16 hour (AID 1224888). Also: nearly all actives have a fitted effect of over 35% in size. The procedure, abridged: as §3
A short description of experiment [10]: A CellTox Green Cytotoxicity Assay to monitor cytotoxicity in HepG2 cells - 8 hour (AID 1224890). Also: nearly all actives have a fitted effect of over 45% in size. The procedure, abridged:
as §1

Experiment [11] can be described thus: qHTS assay to identify small molecule antagonists of the estrogen receptor alpha (ER-alpha) signaling pathway using the BG1 cell line in the presence of 0.1 nM 17-beta-estradiol - cell viability counter screen (AID 1259241). Also: nearly all actives have a fitted effect of over 40% in size. Put shortly:
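Viability in VM7Luc4E2 cells after 22 hr compound exposure under 0.1 nM 17beta-estradiol stimulation, by CellTiter-Fluor.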

The nature of experiment [12]: qHTS assay to identify small molecule antagonists of the androgen receptor (AR) signaling pathway using the MDA cell line in the presence of 0.5 nM R1881 - cell viability counter screen (AID 1259242). Also: nearly all actives have a fitted effect of over 45% in size. Put shortly: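 Human breast carcinoma MDA-kb2 cells, cultured without CO2, receive compounds alongside 0.5 nM (final) R1881 agonist. After 16 hr at 37C, viability is taken as live-cell protease signal.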

Experiment [13] can be described thus: qHTS assay to identify small molecule phospholipidosis (PLD) inducers (AID 1259344; active = well fitted curve in the direction sought with a large enough effect; an effect the other way counts as inactive or inconclusive). Put shortly: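 Accumulated phospholipid, stained red by LipidTOX during 24 h compound treatment of HepG2 cells at 37 C, is quantified from images as pit number and intensity, normalised per cell using Hoechst-stained nuclei.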
Experiment [14] is described as follows: qHTS assay to identify small molecule HDAC inhibitors (AID 1259364). The procedure, abridged:
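After a 2 hr compound incubation (37C, 5% CO2), HCT-116 cells seeded at 1,500/well the day before received HDAC-Glo reagent; signal read as luminescence after 30 min at room temperature.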

Experiment [15] can be described thus: qHTS assay to identify small molecule HDAC inhibitors - cell viability counter screen (AID 1259365). Also: series mostly up to about 92 µM; nearly all actives have a fitted effect of over 50% in size. The procedure, abridged: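 Cytotoxicity was gauged in wild-type HCT-116 cells after a brief 2hr treatment with DMSO-dissolved compounds at 37C and 5% CO2, using CellTiter-Glo luminescence developed for 30min at room temperature.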
A short description of experiment [16]: qHTS RealTime-Glo MT Cell Viability Assay in HepG2 cells - 16 hour (AID 1224885). Also: nearly all actives have a fitted effect of over 50% in size. The procedure, abridged:
(§4)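 HepG2 suspension premixed with RealTime-Glo reagents is plated at 600 cells per well and left 5 h at 37 C/5% CO2. Compounds in DMSO then go in, and bioluminescence reflecting viable cell number is recorded over 40 h.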

Experiment [17] can be described thus: qHTS RealTime-Glo MT Cell Viability Assay in HEK293 cells - 24 hour (AID 1224886). Put shortly:
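Reads taken at 0, 8, 16, 24, 32 and 40 h from the same wells. HEK293 cells (600/well) carried RealTime-Glo reagents from seeding, with compound added after a 5 h settle at 37 C.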

The nature of experiment [18]: qHTS RealTime-Glo MT Cell Viability Assay in HepG2 cells - 0 hour (AID 1224889). Also: nearly all actives have a fitted effect of over 50% in size. The procedure, abridged:
as §4

Experiment [19] has as its target Androgen receptor (Homo sapiens) (UniProt P10275). Kind of experiment: qHTS assay to identify small molecule antagonists of the androgen receptor (AR) signaling pathway using the MDA cell line in the presence of 0.5 nM R1881 (AID 1259243). Also: nearly all actives have a fitted effect of over 50% in size. Also: potency is read from the fitted curve at half-maximal effect. The procedure, abridged: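 Cells: MDA-kb2 (MMTV-luc). Stimulus: 0.5 nM R1881. Time: 16 hr, 37C, no CO2. Detection: ONE-Glo luminescence after 30 min at RT.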

Experiment [20] concerns the target Estrogen receptor (Homo sapiens) (UniProt P03372). Kind of experiment: qHTS assay to identify small molecule antagonists of the estrogen receptor alpha (ER-alpha) signaling pathway using the BG1 cell line in the presence of 0.1 nM 17-beta-estradiol (AID 1259244). Also: nearly all actives have a fitted effect of over 50% in size. Put shortly:
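Seeding of stripped-serum-adapted VM7Luc4E2 cells, 24 h attachment, compound transfer, then 0.1 nM final 17beta-estradiol; after 22 h incubation, ONE-Glo reagent and luminescence reading.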

Values without a mark were called inactive. Inconclusive results are not listed. The source made the active and inactive calls. Unless noted, calls follow the shape of the dose curve; as a rule, active = well fitted curve in the direction sought with a large enough effect in the repeat runs; inconclusive = weak or mixed curves; inactive = no such curve, though single readings can be large; an effect the other way counts as inactive or inconclusive.

Estrogen receptor (Homo sapiens), sequence (P03372 whole entry, looked up): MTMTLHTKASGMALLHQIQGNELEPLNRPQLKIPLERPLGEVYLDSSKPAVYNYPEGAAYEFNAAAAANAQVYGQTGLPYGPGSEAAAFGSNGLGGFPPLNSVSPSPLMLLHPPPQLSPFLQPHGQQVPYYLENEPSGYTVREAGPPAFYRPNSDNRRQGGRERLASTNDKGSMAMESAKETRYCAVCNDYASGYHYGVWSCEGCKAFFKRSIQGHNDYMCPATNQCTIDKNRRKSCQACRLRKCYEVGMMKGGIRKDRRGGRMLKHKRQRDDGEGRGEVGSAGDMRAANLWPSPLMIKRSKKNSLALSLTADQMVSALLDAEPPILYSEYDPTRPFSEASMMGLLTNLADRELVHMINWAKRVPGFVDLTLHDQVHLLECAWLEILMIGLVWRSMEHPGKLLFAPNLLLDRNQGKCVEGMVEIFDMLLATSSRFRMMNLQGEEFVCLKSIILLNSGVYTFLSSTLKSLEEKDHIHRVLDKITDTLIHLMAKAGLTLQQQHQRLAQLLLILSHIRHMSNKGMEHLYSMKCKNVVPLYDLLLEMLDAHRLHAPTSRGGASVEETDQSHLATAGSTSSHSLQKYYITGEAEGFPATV
Androgen receptor (Homo sapiens), sequence (P10275 whole entry, looked up): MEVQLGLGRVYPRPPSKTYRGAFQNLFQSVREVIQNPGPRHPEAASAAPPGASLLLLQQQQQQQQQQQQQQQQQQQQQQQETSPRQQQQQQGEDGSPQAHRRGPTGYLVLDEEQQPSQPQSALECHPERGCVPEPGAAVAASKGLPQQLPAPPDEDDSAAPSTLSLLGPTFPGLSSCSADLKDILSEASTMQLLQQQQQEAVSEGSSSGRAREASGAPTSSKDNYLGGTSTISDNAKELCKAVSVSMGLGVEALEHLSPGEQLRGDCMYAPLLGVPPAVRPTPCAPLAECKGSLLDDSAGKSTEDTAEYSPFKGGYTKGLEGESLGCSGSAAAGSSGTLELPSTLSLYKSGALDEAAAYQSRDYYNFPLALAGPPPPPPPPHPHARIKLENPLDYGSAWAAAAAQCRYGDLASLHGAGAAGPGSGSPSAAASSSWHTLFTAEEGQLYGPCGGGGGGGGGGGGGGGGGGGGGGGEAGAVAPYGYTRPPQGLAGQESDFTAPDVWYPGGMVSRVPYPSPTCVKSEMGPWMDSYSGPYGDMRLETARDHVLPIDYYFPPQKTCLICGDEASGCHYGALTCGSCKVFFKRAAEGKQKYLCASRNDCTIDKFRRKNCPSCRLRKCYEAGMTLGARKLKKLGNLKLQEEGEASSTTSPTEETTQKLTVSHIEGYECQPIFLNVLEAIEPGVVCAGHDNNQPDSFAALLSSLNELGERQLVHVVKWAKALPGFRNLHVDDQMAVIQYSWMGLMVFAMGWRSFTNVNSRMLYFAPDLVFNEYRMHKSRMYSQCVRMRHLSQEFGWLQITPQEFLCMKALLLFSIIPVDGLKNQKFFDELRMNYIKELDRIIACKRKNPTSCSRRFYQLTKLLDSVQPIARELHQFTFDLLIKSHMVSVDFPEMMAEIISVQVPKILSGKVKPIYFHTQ

Take `COc1cc(C(=O)NC2CCCNC2)cc(OC)c1OC` (stereo not drawn): the Potency entry in experiment [1], in experiment [2], in experiment [3], in experiment [4], in [5] and in experiment [6] was “inactive” throughout. Further, the Potency entry in experiment [7], in experiment [9], in experiment [10], in [13] and in [14] was “inactive” in each case. For the same compound, the compound was called inactive in [8], in experiment [11], in experiment [12] and in experiment [15].

On to `Clc1cc(Cl)c(Cl)c(Cl)c1Cl`, for which the Potency result in experiment [1], in experiment [2], in [3], in [4], in experiment [5] and in experiment [7] was “inactive” in each case. In addition, the Potency result in [9], in [18], in experiment [10] and in [14] was “inactive” each time. Also, the compound was classed as inactive in experiment [16], in experiment [17], in experiment [8], in experiment [11], in [12] and in [15].

In the case of `O=C(c1ccccc1)c1cccc(O)c1`, the Potency result in experiment [1], in experiment [2], in experiment [3], in [4], in [5] and in experiment [6] was “inactive” in each case. In addition, the Potency entry in experiment [7], in experiment [9], in experiment [18] and in experiment [14] was “inactive” throughout. The compound was called inactive in experiment [17], in [8], in [11], in [12], in experiment [20] and in [15]. Further, the Potency in experiment [19] is 27.7 µM (active).

For the compound `CC1(C)C(=O)C(C)(C)C1=O`, the Potency entry in [1], in [2], in experiment [3], in experiment [4], in experiment [5] and in [6] was “inactive” throughout. Besides, the Potency entry in experiment [7], in [9], in [18], in [10], in experiment [19] and in experiment [14] was “inactive” throughout. For the same compound, the call in [17], in experiment [8], in [11], in experiment [12] and in experiment [15] was inactive.

For the compound `CC(=O)c1ccc2ccc3ccccc3c2c1`, the Potency result in [1], in experiment [2], in [3], in experiment [4], in [5] and in [6] was “inactive” each time. Moreover, the Potency result in experiment [7], in experiment [9], in experiment [18] and in experiment [10] was “inactive” in each case. Further, the compound was classed as inactive in experiment [16], in experiment [11], in experiment [12], in [20] and in experiment [15].

In the case of `CN(C)CCc1c[nH]c2ccc(C[C@H]3COC(=O)N3)cc12`, the Potency result in [1], in [2], in experiment [3], in experiment [4], in experiment [5] and in experiment [6] was “inactive” each time. Further, the Potency result in experiment [7], in experiment [9], in [18], in experiment [10], in experiment [13] and in experiment [14] was “inactive” throughout. In addition, the compound was classed as inactive in experiment [17], in experiment [8], in experiment [11], in experiment [12], in [20] and in experiment [15].

For the compound `CCCC(=O)CC`, the Potency result in experiment [1], in experiment [2], in [3], in experiment [4], in experiment [5] and in experiment [6] was “inactive” each time. In addition, the Potency result in experiment [7], in [9], in experiment [18], in experiment [10] and in experiment [14] was “inactive” throughout. The call in experiment [8], in [11], in [12], in experiment [20] and in [15] was inactive.

For the compound `CC(C)=CCC/C(C)=C\C#N`, the Potency entry in [1], in experiment [2], in [3], in experiment [4], in experiment [5] and in experiment [6] was “inactive” throughout. Also, the Potency result in [7], in [9], in experiment [18] and in experiment [10] was “inactive” in each case. Moreover, the outcome in experiment [17], in experiment [8], in experiment [12], in experiment [20] and in [15] was inactive.

For the compound `CCCCCC(CC)OC(=O)CCCOc1ccc(Cl)cc1Cl` (stereo not drawn), the Potency entry in experiment [1], in experiment [2], in experiment [3], in experiment [4], in experiment [5] and in experiment [6] was “inactive” throughout. Besides, the Potency result in [7], in experiment [9], in experiment [18], in experiment [10] and in experiment [14] was “inactive” each time. Besides, the result in experiment [8], in experiment [11] and in [12] was inactive.

In the case of `CCCc1ncc(C(=O)O)s1`, the Potency entry in experiment [1], in experiment [2], in experiment [3], in [4], in experiment [5] and in experiment [6] was “inactive” each time. Also, the Potency result in [7], in [9], in experiment [18], in experiment [10], in [19] and in experiment [14] was “inactive” in each case. Moreover, the outcome in [17], in [8], in experiment [11] and in experiment [12] was inactive.

With `COC(=O)C(c1ccccc1Cl)N1CCc2sccc2C1` (stereo not drawn), the Potency result in experiment [1], in experiment [2], in [3], in experiment [4], in experiment [5] and in experiment [6] was “inactive” throughout. Also, the Potency entry in experiment [7], in [9], in [18], in experiment [10], in experiment [13] and in experiment [14] was “inactive” throughout. Moreover, the result in experiment [17], in experiment [8], in experiment [11], in experiment [12] and in experiment [15] was inactive.

Turning to `CC(C)(C)C(=O)CCc1ccc(Cl)cc1`, the Potency entry in [1], in experiment [2], in experiment [3], in experiment [4], in experiment [5] and in experiment [6] was “inactive” each time. For the same compound, the Potency result in experiment [7], in experiment [9], in experiment [18], in experiment [10] and in experiment [14] was “inactive” throughout. In addition, the call in [8], in experiment [11], in experiment [12], in experiment [20] and in experiment [15] was inactive.

Take `COC(=O)c1ccc(C(=O)O)cc1`: the Potency entry in experiment [1], in experiment [2], in experiment [3], in experiment [4], in experiment [5] and in experiment [6] was “inactive” each time. The Potency result in experiment [7], in experiment [9], in experiment [18], in experiment [10] and in [14] was “inactive” each time. Moreover, the result in [17], in [8], in experiment [11], in [12] and in experiment [15] was inactive.

With `CCCCCCCCCCCCCCCC/C=C/C1CC(=O)OC1=O` (stereo not drawn), the Potency result in experiment [1], in experiment [2], in [3], in [4], in experiment [5] and in [6] was “inactive” throughout. Further, the Potency result in experiment [7], in [9], in [18], in experiment [10] and in experiment [14] was “inactive” each time. Further, the compound was called inactive in experiment [8], in [11], in experiment [12] and in experiment [15].
